Results published in PubChem BioAssay AID1159580 (chemical genetic matrix, 2015).
Values joined by “and” are separate entries in the source; they are usually repeats but may differ in a detail not shown here. Identical values can stand only once. Among all 5,500 compounds or so, about 2,000 (36%) were called active. Another 18% or so got no clear call; they are omitted. No stated cut-off is given here; in the data, active means normalized growth mostly below about 0.91 (no sharp cut-off); inconclusive means no clear call, values can overlap the other calls; inactive means mostly above about 0.92. The list shows a part of the results.

Experiment: chemical genetic growth profiling, strain panel (AID 1159580);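 further: tested at 20 µM; growth read once vehicle control cultures reached saturation at 30 °C; 1 = growth at the plate median or of vehicle wells; lower values mean less growth of the strain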
Settings: S. cerevisiae deletion strains, growth OD

Measured: normalized growth

C[C@@H]1CC[C@@]23CCC4(C)[C@@](C=CC5[C@@]6(C)CCC(=O)C(C)(C)C6CC[C@]54C)(OC2=O)C3[C@H]1C (stereo not given in full)
inactive: locus YAL013W, strain DEP1, hits give low values 1.03 | locus YAL021C, strain ccr4, hits give low values 0.998 | locus YAL026C, strain drs2, hits give low values 1.01 | locus YAL030W, strain snc1, hits give low values 0.998 | locus YBL061C, strain skt5, hits give low values 0.994 | locus YBR009C, strain hhf1, hits give low values 1.02 | locus YBR021W, strain FUR4, hits give low values 1.01 | locus YBR023C, strain chs3, hits give low values 1 | locus YBR171W, strain sec66, hits give low values 0.99 | locus YBR229C, strain ROT2, hits give low values 1.02 | locus YBR231C, strain swc5, hits give low values 1.01 | locus YBR279W, strain paf1, hits give low values 0.99 | locus YCL011C, strain gbp2, hits give low values 1.02 | locus YCL016C, strain dcc1, hits give low values 0.981 | locus YCL029C, strain bik1, hits give low values 1.03 | locus YCL061C, strain MRC1, hits give low values 1.01 | locus YCL069W, strain vba3, hits give low values 0.997 | locus YCR088W, strain abp1, hits give low values 0.992 | locus YDL005C, strain med2, hits give low values 1 | locus YDL035C, strain GPR1, hits give low values 1.02 | locus YDL040C, strain nat1, hits give low values 0.997 | locus YDL074C, strain BRE1, hits give low values 1.01 | locus YDL101C, strain DUN1, hits give low values 1.03 | locus YDL185W, strain tfp1, hits give low values 0.989 | locus YDL192W, strain arf1, hits give low values 1.01 | locus YDR001C, strain nth1, hits give low values 0.987 | locus YDR069C, strain doa4, hits give low values 1 | locus YDR101C, strain arx1, hits give low values 1.01 | locus YDR137W, strain rgp1, hits give low values 1.04 | locus YDR150W, strain NUM1, hits give low values 1.02 | locus YDR159W, strain sac3, hits give low values 1 | locus YDR162C, strain NBP2, hits give low values 1.04 | locus YDR195W, strain ref2 0.957 | locus YDR297W, strain sur2, hits give low values 1.02 | locus YDR318W, strain mcm21, hits give low values 1.04 | locus YDR334W, strain swr1, hits give low values 0.998 | locus YDR335W, strain msn5, hits give low values 1 | locus YDR388W, hits give low values 1 | locus YDR392W, strain spt3, hits give low values 1.01 | locus YDR502C, strain sam2, hits give low values 1.02 | locus YEL003W, strain gim4, hits give low values 1.01 | locus YEL037C, strain rad23, hits give low values 1.01 | locus YEL061C, strain CIN8 (second series), hits give low values 0.99 | locus YEL061C, strain CIN8, hits give low values 1.02 | locus YER015W, strain faa2, hits give low values 1.01 | locus YER016W, strain bim1, hits give low values 0.993 | locus YER110C, hits give low values 1.01 | locus YER111C, strain swi4, hits give low values 0.995 | locus YER155C, strain BEM2 (second series), hits give low values 1.01 | locus YER155C, strain BEM2, hits give low values 1.02 | locus YER167W, strain BCK2, hits give low values 1.01 | locus YFR010W, strain ubp6, hits give low values 1.02 | locus YGL078C, strain dbp3, hits give low values 1.01 | locus YGL086W, strain mad1, hits give low values 1 | locus YGL167C, strain pmr1, hits give low values 0.994 | locus YGL173C, strain kem1, hits give low values 1.01 | locus YGL227W, strain vid30, hits give low values 0.983 | locus YGL240W, strain doc1, hits give low values 1.03 | locus YGL248W, strain PDE1, hits give low values 1.02 | locus YGL253W, strain hxk2, hits give low values 1 | locus YGR135W, strain pre9, hits give low values 1 | locus YGR229C, strain SMI1, hits give low values 1.02 | locus YGR252W, strain gcn5, hits give low values 1.02 | locus YHR013C, strain ard1, hits give low values 0.986 | locus YHR027C, strain rpn1, hits give low values 1.01 | locus YHR030C, strain SLT2, hits give low values 1.02 and 0.996 | locus YHR079C, strain IRE1 (second series), hits give low values 1.02 | locus YHR079C, strain IRE1, hits give low values 1.01 | locus YHR129C, strain ARP1, hits give low values 1.02 | locus YHR142W, strain chs7, hits give low values 0.97 | locus YHR200W, strain rpn10, hits give low values 1.02 | locus YIL066C, strain RNR3, hits give low values 1.03 | locus YIL073C, strain SPO22, hits give low values 1 | locus YIL125W, strain kgd1, hits give low values 0.992 | locus YIR030C, strain dcg1, hits give low values 1.04 | locus YJL092W, strain hpr5, hits give low values 0.989 | locus YJL095W, strain BCK1 (second series), hits give low values 1 | locus YJL095W, strain BCK1, hits give low values 1.04 and 0.991 | locus YJL115W, strain asf1, hits give low values 0.993 | locus YJL129C, strain trk1, hits give low values 0.98 | locus YJL134W, strain LCB3, hits give low values 1.01 | locus YJL154C, strain vps35, hits give low values 0.981 | locus YJL164C, strain tpk1, hits give low values 1.01 | locus YJL166W, strain qcr8, hits give low values 1.01 | locus YJL168C, strain set2, hits give low values 1.01 | locus YJL187C, strain SWE1 (second series), hits give low values 1.03 | locus YJL187C, strain SWE1, hits give low values 0.993 | locus YJR043C, strain POL32, hits give low values 1.02 | locus YJR066W, strain TOR1, hits give low values 0.953 | locus YKL009W, strain mrt4, hits give low values 1.01 | locus YKL068W, hits give low values 1.02 | locus YKL085W, strain MDH1 (second series), hits give low values 1 | locus YKL085W, strain MDH1, hits give low values 1 | locus YKL160W, strain elf1, hits give low values 0.999 | locus YKR001C, strain vps1, hits give low values 0.977 | locus YKR026C, strain gcn3, hits give low values 1 | locus YKR091W, strain srl3, hits give low values 0.994 | locus YLL001W, strain dnm1, hits give low values 0.982 | locus YLL026W, hits give low values 1 | locus YLL041C, strain sdh2, hits give low values 1 | locus YLR027C, strain aat2, hits give low values 1.02 | locus YLR039C, strain RIC1, hits give low values 1.05 | locus YLR058C, strain SHM2, hits give low values 1.02 | locus YLR102C, strain apc9, hits give low values 1.01 | locus YLR113W, strain HOG1, hits give low values 1 | locus YLR221C, strain rsa3, hits give low values 0.988 | locus YLR258W, strain gsy2, hits give low values 1.01 | locus YLR262C, strain YPT6 (second series), hits give low values 1.02 | locus YLR262C, strain YPT6, hits give low values 1.07 | locus YLR268W, strain sec22, hits give low values 0.995 | locus YLR320W, strain mms22, hits give low values 1 | locus YLR330W, strain CHS5, hits give low values 1.02 | locus YLR342W, strain FKS1 (second series), hits give low values 1.01 | locus YLR342W, strain FKS1, hits give low values 1.01 | locus YLR357W, strain rsc2, hits give low values 0.991 | locus YLR370C, strain arc18, hits give low values 0.996 | locus YLR384C, strain iki3, hits give low values 0.989 | locus YLR418C, strain cdc73, hits give low values 1.01 | locus YML016C, strain PPZ1, hits give low values 1.02 | locus YML032C, strain rad52, hits give low values 1.04 | locus YML120C, strain ndi1, hits give low values 0.994 | locus YML124C, strain tub3, hits give low values 1.02 | locus YMR058W, strain fet3, hits give low values 1.01 | locus YMR078C, strain ctf18, hits give low values 1.09 | locus YMR125W, strain sto1, hits give low values 0.978 | locus YMR129W, hits give low values 0.99 | locus YMR205C, strain PFK2, hits give low values 0.983 | locus YMR223W, strain ubp8, hits give low values 1.04 | locus YMR231W, strain pep5, hits give low values 0.993 | locus YMR307W, strain GAS1, hits give low values 1.06 | locus YNL067W, strain RPL9B, hits give low values 1.02 | locus YNL071W, strain lat1, hits give low values 1.01 | locus YNL153C, strain GIM3, hits give low values 1.03 | locus YNL183C, strain NPR1, hits give low values 0.964 | locus YNL209W, strain ssb2, hits give low values 0.988 | locus YNL233W, strain BNI4, hits give low values 1.03 | locus YNL248C, strain rpa49, hits give low values 1.02 | locus YNL250W, strain rad50, hits give low values 1 | locus YNL271C, strain bni1, hits give low values 1.01 | locus YNL298W, strain CLA4, hits give low values 1.01 | locus YNL307C, strain MCK1, hits give low values 1.02 | locus YNL322C, strain KRE1 (second series), hits give low values 1 | locus YNL322C, strain KRE1, hits give low values 1.01 | locus YNR049C, strain mso1, hits give low values 0.994 | locus YNR052C, strain pop2, hits give low values 1.02 | locus YOL006C, strain TOP1, hits give low values 1 | locus YOL012C, strain htz1 1.03 | locus YOL147C, strain pex11, hits give low values 1.01 | locus YOR001W, strain rrp6, hits give low values 1.02 | locus YOR061W, strain CKA2, hits give low values 1.01 | locus YOR069W, strain VPS5, hits give low values 1.01 | locus YOR070C, strain gyp1, hits give low values 0.995 | locus YOR080W, strain dia2, hits give low values 0.996 | locus YOR083W, strain WHI5, hits give low values 1.01 | locus YOR106W, strain vam3, hits give low values 1 | locus YOR136W, strain idh2, hits give low values 1.01 | locus YOR144C, strain elg1, hits give low values 1.02 | locus YOR184W, strain ser1, hits give low values 1.01 | locus YOR231W, strain MKK1, hits give low values 1.01 | locus YOR265W, strain rbl2, hits give low values 1.01 | locus YOR270C, strain vph1, hits give low values 1.03 | locus YOR290C, strain snf2, hits give low values 0.97 | locus YOR316C, strain cot1, hits give low values 1.03 | locus YPL051W, strain arl3, hits give low values 1.04 | locus YPL078C, strain atp4, hits give low values 1.01 | locus YPL106C, strain sse1, hits give low values 1.01 | locus YPL240C, strain hsp82, hits give low values 0.996 | locus YPL256C, strain CLN2, hits give low values 0.987 | locus YPR119W, strain clb2, hits give low values 1.02 | locus YPR141C, strain kar3, hits give low values 1.04 | locus YPR163C, strain tif3, hits give low values 1.01 | locus YPR167C, strain met16, hits give low values 1.01 | strain wtn01, hits give low values 0.995
active: locus YHR094C, strain hxt1, hits give low values 1.11 [resistant] | locus YLR371W, strain rom2, hits give low values 1.1 [resistant]
